Data reported in PubChem BioAssay AID1376 (SRMLSC, 2008).
About 530 (0.24%) of roughly 220,000 compounds were called active. The list comes from a sample in which actives are over-represented; it also holds similar structures and randomly drawn compounds. Potency and affinity values are given separately. Unmarked numbers belong to inactive results. Rule as the data show it: active = inhibition above about 13%; inconclusive = no clear call, values can overlap the other calls; inactive = below that.

Molecular target: Bifunctional protein GlmU (Mycobacterium tuberculosis (strain ATCC 25618 / H37Rv)) (UniProt P9WMN3)
Sequence (P9WMN3 whole entry, looked up): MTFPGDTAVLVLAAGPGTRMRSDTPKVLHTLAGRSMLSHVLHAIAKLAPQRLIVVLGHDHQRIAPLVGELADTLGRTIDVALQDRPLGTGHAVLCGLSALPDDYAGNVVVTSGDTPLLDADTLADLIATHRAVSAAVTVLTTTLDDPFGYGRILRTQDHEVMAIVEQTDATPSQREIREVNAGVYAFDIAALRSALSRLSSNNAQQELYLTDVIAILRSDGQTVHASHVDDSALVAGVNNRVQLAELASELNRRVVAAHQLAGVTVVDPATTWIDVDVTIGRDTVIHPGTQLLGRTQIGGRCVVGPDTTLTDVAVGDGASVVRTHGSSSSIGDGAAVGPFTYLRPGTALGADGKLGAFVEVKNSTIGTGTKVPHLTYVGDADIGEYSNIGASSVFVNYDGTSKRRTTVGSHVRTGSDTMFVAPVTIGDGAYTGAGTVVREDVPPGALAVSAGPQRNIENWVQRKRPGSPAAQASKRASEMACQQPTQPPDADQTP
Assay: inhibition of mycobacterial GlmU enzyme – biochemical, glucosamine-1-phosphate acetyltransferase (AID 1376);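 also: 0% = complete reaction with vehicle and 100% = reaction without substrate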
Conditions: M. tuberculosis GlmU acetyltransferase enzyme assay; active compounds read high;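 tested at 30 µM in the primary screen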

| SMILES | inhibition |
| --- | --- |
| CS(=O)(=O)N(CC(=O)Nc1c(F)cccc1F)c1cccc([N+](=O)[O-])c1 | 1.32% |
| Cn1c(=O)c2c(ncn2CC(O)CNc2cccc(Cl)c2)n(C)c1=O (configuration not stated) | -0.25% |
| CC12CCC(C(=O)NNc3ccccc3)(OC1=O)C2(C)C (configuration not stated) | -5.23% |
| COc1cccc(N2[C@@H](CC(=O)O)c3cc(C(F)(F)F)ccc3S2(=O)=O)c1 | 7.93% |
| COc1ccccc1NC(=O)c1cccc(S(=O)(=O)N2CCOCC2)c1 | 0.03% |
| Cc1ccccc1-n1c(-c2ccoc2C)n[nH]c1=S | 5.31% |
| O=[N+]([O-])c1c(N2CCN(CCO)CC2)nc2ccccn12 | 15.2% (active) |
| COc1ccc(N2CC(C(=O)Nc3ccc4c(c3)OCO4)CC2=O)cc1 (configuration not stated) | -2.39% |
| CCOC(=O)Cc1csc(NC(=O)c2cc(C)cc(C)c2)n1 | -2.68% |
| O=C(NCCc1ccccn1)c1cccc(S(=O)(=O)N2CCc3ccccc32)c1 | 2.85% |
| C[C@@H]1Cc2c(O)c(O)cc(O)c2C(=O)O1 | -2.99% |
| O=C(O)c1ccccc1C(=O)Nc1ccc(Oc2ccccc2)cc1 | 0.7% |
| CC(C)(C)NC(=S)Nc1ccc(Br)cc1 | 1.07% |
| Cc1c(C(=O)OCCOc2ccccc2)[nH]c2c1C(=O)CCC2 | 2.56% |
| CN(C)/C=C(\C#N)C(=O)Nc1ccc(O)cc1F | -2.68% |
| COc1cc(C(=O)O)ccc1Cl | 1.44% |
| COc1ccc(Cc2c(O)nc(SCC(=O)c3ccc(OC)cc3)[nH]c2=O)cc1 | 2.96% |
| CC(=O)c1ccc(NC(=O)CSc2nnc(-c3ccco3)c(-c3ccco3)n2)cc1 | 9.28% |
| Cc1ccc([N+](=O)[O-])cc1N=Nc1c(-c2ccc([N+](=O)[O-])cc2)[nH]n(C(N)=S)c1=O | 0.14% |
| Cc1ccccc1S(=O)(=O)NC1OC(=O)C(Cl)=C1Cl (configuration not stated) | 9.45% |
| Cc1cccc(CSc2nc3c(cc2C#N)CN(C)CC3)c1 | -4.03% |
| CC(=O)c1ccc(N2CCN(C(=S)Nc3ccccc3F)CC2)cc1 | -4.01% |
| Cc1ccc(C(=O)C(OC(=O)CCC(=O)Nc2cccc(C)c2)c2ccccc2)cc1 (configuration not stated) | 14.9% (active) |
| COc1ccc(-c2c3c(=O)n(C)c(=O)n(C)c3cn2-c2cccc(OC)c2)cc1 | 14% (active) |
| COc1cc(NS(=O)(=O)c2ccc(Nc3nc(-c4ccccn4)cs3)cc2)nc(OC)n1 | -0.88% |

| SMILES | inhibition |
| --- | --- |
| Cc1cc(C(F)F)n2ncc(C(=O)NCc3ccccc3)c2n1 | 1.36% |
| CCOc1cc2c(C#N)c(N3CCCC3)nc(N)c2c(N)n1 | 4.64% |
| Cc1cc(C)c2c(=O)n(CC(=O)N3CCC(N4CCCCC4)CC3)sc2n1 | -2.82% |
| Cc1nc(S/C(=C/c2ccc(-c3ccc(C(=O)O)cc3)o2)C(=O)O)n[nH]1 | 11.3% |
| COCc1cc(C)nc(SCC(=O)Nc2cccc(C)c2C)c1C#N | 3.01% |
| O=C(O)c1ccc(C(=O)O)c(C(=O)c2ccccc2)c1 | 1.74% |
| Cc1ccc(-n2nc3c(c2NC(=O)c2cccs2)CSC3)cc1 | 19.6% (active) |
| CN(c1ccccc1)c1nc(N)c([N+](=O)[O-])c(NCc2ccccc2)n1 | -0.66% |
| Cc1nn(Cc2ccc([N+](=O)[O-])cc2)c(=O)n1N(C)c1ncc(C(F)(F)F)cc1Cl | 13.8% (active) |
| Cc1ccc(NC(=O)CC2=NC(=O)C(CC(=O)Nc3ccccc3C)S2)cc1 (configuration not stated) | 0.67% |
| O=C(NNC(=S)NC(=O)c1cccnc1)c1ccccc1 | -2.11% |
| COc1cccc(OC)c1C(=O)N1CCN(Cc2ccccc2C(F)(F)F)CC1 | 3.68% |
| CCOc1cc(/C=N/N=C2/NC(=O)C(CC(=O)O)S2)ccc1OCc1ccc(Cl)cc1 (configuration not stated) | 0.64% |
| CC(=O)Nc1ccc(S(=O)(=O)Nc2ccc(=O)n(Cc3ccc(Cl)c(Cl)c3)c2)cc1 | -3.3% |
| O=C(CCN1CCCC1)c1cccs1 | -0.97% |
| N#Cc1cccc(N=c2ssnc2Cl)c1 | -3.05% |
| O=C(O)Cn1cc(/C=c2/sc3nc4ccccc4n3c2=O)c2ccccc21 | -3.15% |
| Cc1ccc(-c2c(C)n([O-])c3c([n+]2=O)CCC3)o1 | 1.5% |
| CCC(C)(C(=O)NC1CCCCC1)N(C)C(=O)c1ccccn1 (configuration not stated) | 14.8% (active) |
| COCCCNc1ncnc2nc[nH]c12 | -2.31% |
| O=C(NCc1ccccc1Cl)c1ccc(-c2ccccc2)cc1 | -4.31% |
| O=C(O)c1ccc2c(c1)C(=O)/C(=C/c1ccccc1)C2=O | 18.9% |
| COc1cccc(CN2CCN(S(=O)(=O)c3ccc(Br)cc3)CC2)c1 | -0.5% |
| COc1ccc(C)cc1S(=O)(=O)Nc1ccc2c(c1)OCO2 | 3.25% |
| CCOC(=O)C1Nc2c(F)cc(C)cc2C2C=CCC12 (configuration not stated) | 3.49% |

| SMILES | inhibition |
| --- | --- |
| O=C1NC(=Nc2ccccc2)S/C1=C\C=C\c1ccco1 | 14.8% (active) |
| CCCSC1=N/C(=C\c2ccc([N+](=O)[O-])o2)C(=O)S1 | 21.6% (active) |
| CCN(CC)c1ccc(/C=N/N2CCN(Cc3ccccc3)CC2)c(O)c1 | -0.12% |
| CC(C)Cc1nnc(NC(=O)c2cc(-c3ccccc3)nc3ccccc23)s1 | 0.66% |
| CCn1c2ccccc2c2cc(NC(=O)CSc3nnc(-c4ccc(OC)c(OC)c4)n3N)ccc21 | 3.95% |
| Cc1nc2ccccc2c(=O)n1NC(=O)Cc1ccc([N+](=O)[O-])cc1 | -0.18% |
| COc1cc(S(=O)(=O)N2CCOCC2)ccc1NC(=O)CSc1nnc(N)s1 | 10.7% |
| O=C(c1coc(=O)c(Br)c1)N1CCC(C(O)(c2ccccc2)c2ccccc2)CC1 | -1.06% |
| Cc1[nH]c(=O)[nH]c(=O)c1/C=N/NC(=O)CCNC(=O)OC(C)(C)C | -1.18% |
| Cc1ccccc1-c1nnc(SCC#N)o1 | 5.25% |
| COc1ccc(CNC(=O)COC(=O)c2c[nH]c(=O)[nH]c2=O)cc1OC | -0.09% |
| CCn1c2ccccc2c2cc(/C=N/n3c(-c4cc(C)[nH]n4)n[nH]c3=S)ccc21 | 2.92% |
| COc1ccc(C2CC(c3ccc(F)cc3)Nc3nc(N)nn32)cc1 (configuration not stated) | 20% (active) |
| CCOc1ccc(/C=N/Nc2nc(=O)[nH]nc2C)cc1OC | 2.62% |
| COc1ccc(O)c(/C=N/NC(=S)Nc2cccc(S(=O)(=O)N(C)C)c2)c1 | -8.22% |
| Cc1nc(S/C(=C/c2ccc(-c3ccc(Cl)cc3)o2)C(=O)O)n[nH]1 | -0.27% |
| Cc1ccc(N2C(=O)NC(=O)/C(=C\c3ccoc3)C2=O)cc1 | 0.76% |
| Cc1ccc2c(c1Cl)NC(C(=O)O)C1CC(Sc3ccccc3[N+](=O)[O-])C(Cl)C21 (configuration not stated) | 4.86% |
| O=C(Cn1nc(-c2ccccc2)c2ccccc2c1=O)Nc1cccc(O)c1 | 3.9% |
| CC(C)c1cc(NCC2CCCO2)n2c(nc3ccccc32)c1C#N (configuration not stated) | 5.33% |
| Cc1ccc(NC(=S)N2CCCCC2CO)cc1C (configuration not stated) | -3.71% |
| Cc1ccc(-c2nnn(CC(=O)N(Cc3ccco3)C(C(=O)NC(C)(C)C)c3ccc(C)o3)n2)o1 (configuration not stated) | 13% (active) |
| Cc1ccccc1C(=O)NNC(=O)CSc1nnc(-c2ccncc2)n1-c1ccccc1 | -3.22% |
| C/C(=N\OCc1ccc(C#N)cc1)c1ccccc1 | 2.31% |
| CCOc1ccc(N2C(=O)CS/C2=C(\C(Cl)=C(Cl)Cl)[N+](=O)[O-])cc1 | 7.22% |

| SMILES | inhibition |
| --- | --- |
| O=C(/C=C/c1ccccc1)Oc1cccc2cccnc12 | 0.34% |
| CC(=O)c1ccc(NC(=O)c2ccc3nc(-c4ccco4)c(-c4ccco4)nc3c2)cc1 | 14.4% (active) |
| O=C(O)c1ccc2c(c1)C(=O)/C(=C\c1ccco1)C2=O | 17.2% (active) |
| CC(=O)c1ccc(C)cc1OC(=O)c1cccc(F)c1 | 3.37% |
| Cc1cc(/C=C2\SC(=S)NC2=O)c(C)n1C | 5.92% |
| O=C(CCN1C(=O)c2ccccc2C1=O)NC(=S)Nc1ccccc1Cl | -2.84% |
| COC(=O)c1c(NC(=O)C2COc3ccccc3O2)sc2c1CCN(C(C)=O)C2 (configuration not stated) | 2.68% |
| CN(CC(=O)Nc1ccc2c(c1)OCO2)S(=O)(=O)c1ccc2c(c1)CCC(=O)N2 | 2.93% |
| O=c1oc2cc(O)c(Cl)cc2c2ccccc12 | 2.71% |
| OCCN1CCN(CC(O)C(F)(F)F)CC1 (configuration not stated) | 0.82% |
| Cn1c(=O)n(C)c2cc(NC(=O)c3ccccc3[N+](=O)[O-])c(Br)cc21 | -4.22% |
| O=[N+]([O-])c1cccnc1Oc1cccnc1 | 6.22% |
| Cc1cccc(-n2c(=O)[nH]c3c(C(N)=O)nc(C(C)C)nc32)c1 | 0.14% |
| CCCCOc1ccc(C(=O)N2CC(C)OC(C)C2)cc1 (configuration not stated) | 6.38% |
| COc1ccccc1OCc1ccc(C(=O)NCC2CCCO2)o1 (configuration not stated) | 1.7% |
| O=C(CCn1c(=O)[nH]c2ccccc2c1=O)N1CC=C(c2ccccc2)CC1 | 1.07% |
| O=C1CSC(=S)N1/N=C/c1ccc(Cl)c([N+](=O)[O-])c1 | 4.42% |
| O=c1[nH]c(=O)n(-c2cccc3ccccc23)c(O)c1/C=N/N1CCCCC1c1cccnc1 (configuration not stated) | -5.46% |
| CCC(=O)Nc1cccc(C2=NOC3(C2)C[C@@H](C(N)=O)N(C(=O)C(c2ccccc2)c2ccccc2)C3)c1 (some centres not stated) | 7.01% |
| Cc1ccc(-n2nc3c(c2NC(=O)CCC2CCCCC2)CS(=O)C3)cc1 (configuration not stated) | 4.09% |
| COC(=O)c1ccc(OCCOc2ccc(C(=O)OC)cc2)cc1 | -4.5% |
| Cc1cccc(N2CCN(C(=O)N3CCOCC3)CC2)c1C | 13.8% (active) |
